# Source: PubChem BioAssay
# Sampled rows, rich in hits. Any-hit rate of the full collection: about 2.3%.
# MCL1-BIM inh = MCL1-BIM-BH3 interaction inhibition (human). Q07820. GST-MCL1 / FITC-Bim-BH3 fluorescence polarization. inhibition, % at 10.9 µM. hit rate 0.68% among 320,000. AID 2057;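 active = inhibition above the mean inhibition of all tested compounds plus 3 SD, set per campaign, cut at about 40% in these data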;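 also: 0% = DMSO wells and 100% = unlabeled Bim-BH3 peptide control; higher means more loss of mP so more displacement of Bim peptide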
# Mcl1 Noxa PPI = disrupts binding of human Mcl-1 to Noxa peptide; Q07820; TR-FRET Mcl-1/Noxa peptide binding, 2 h; inhibition, % at 21.7 µM; hit rate 1.5% among 220,000; AID 1022;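 active = compounds that cut the protein-peptide binding signal by more than 50% relative to plate controls in a single-dose test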;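 also: His-tagged Mcl-1 with rhodamine Noxa BH3 peptide and terbium anti-His antibody; 0% = Mcl-1 plus Noxa peptide wells and 100% = peptide-only wells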
# Mcl1 Bid PPI = disrupts binding of human Mcl-1 to Bid peptide | AID 1021 | inhibition, % at 21.7 µM | TR-FRET Mcl-1/Bid-Dy647 peptide binding, 1536-well | hit rate 0.97% among 220,000;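 active = compounds that cut the binding signal by more than half at the single screening dose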;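 also: His-tagged Mcl-1 with europium anti-His antibody binding Bid BH3 peptide; 0% = Mcl-1 plus peptide wells and 100% = peptide-only wells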
# Bim-Mcl-1 = human Bim-Mcl-1 interaction inhibition | Bead-based flow cytometry, Bim peptide-Mcl-1 binding | inhibition, % at 10 µM | hit rate 0.1% among 190,000 | AID 1009; in the data active = inhibition above about 40%;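 also: 0% = no compound tracer wells and 100% = peptide blocker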
# BCLXL inh = inhibitors of human Bcl-xL; inhibition, % at 10.9 µM; hit rate 0.7% among 320,000; Q07817; GST-Bcl-xL / FITC-Bim BH3 peptide fluorescence polarization;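 active = inhibition above the mean of all tested compounds plus 3 SD, cutoff set per campaign, cut at about 30% in these data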;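 also: 0% = DMSO wells and 100% = unlabeled Bim-BH3 peptide competitor; inhibitors lower millipolarization by displacing the labeled peptide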
# Target sequence (Q07817 whole entry, looked up): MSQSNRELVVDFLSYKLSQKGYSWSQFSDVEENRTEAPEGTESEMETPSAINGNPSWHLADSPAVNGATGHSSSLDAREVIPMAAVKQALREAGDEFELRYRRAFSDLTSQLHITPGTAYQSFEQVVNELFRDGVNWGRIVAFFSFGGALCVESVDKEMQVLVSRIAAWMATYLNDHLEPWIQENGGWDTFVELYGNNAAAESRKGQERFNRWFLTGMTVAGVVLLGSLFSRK
# GLD-1 TGE inh = GLD-1-TGE RNA interaction inhibition (C. elegans); Q17339; purified GLD-1 + fluorescein TGE RNA, fluorescence polarization; inhibition, % at 5.96 µM; hit rate 0.44% among 320,000;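 active = percent inhibition above a per-plate cutoff, the plate mean of test compounds plus 3 SD, cut at about 30% in these data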;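 also: 0% = DMSO wells with GLD-1 and probe and 100% = wells lacking GLD-1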
# Target sequence (Q17339 whole entry, looked up): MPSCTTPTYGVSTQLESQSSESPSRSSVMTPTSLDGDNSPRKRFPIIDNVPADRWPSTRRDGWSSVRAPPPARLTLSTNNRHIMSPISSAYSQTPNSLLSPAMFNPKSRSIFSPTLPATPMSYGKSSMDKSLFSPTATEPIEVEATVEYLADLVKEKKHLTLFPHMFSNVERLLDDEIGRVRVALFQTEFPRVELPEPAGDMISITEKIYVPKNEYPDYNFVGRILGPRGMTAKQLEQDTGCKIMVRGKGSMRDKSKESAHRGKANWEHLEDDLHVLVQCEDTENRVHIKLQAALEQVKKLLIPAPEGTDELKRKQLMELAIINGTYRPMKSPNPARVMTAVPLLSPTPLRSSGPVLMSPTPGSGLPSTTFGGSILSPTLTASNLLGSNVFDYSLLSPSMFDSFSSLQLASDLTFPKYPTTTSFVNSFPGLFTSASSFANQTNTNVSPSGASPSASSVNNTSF
# BCLXL inh confirm = counter-screen for MCL1 inhibitors: confirmation of human Bcl-xL inhibitors; GST-Bcl-xL / FITC-Bim BH3 peptide FP binding; inhibition, % at 10.9 µM; hit rate 54% among 1,700; shares compounds with MCL1-BIM inh;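 active = inhibition above a cutoff equal to the mean inhibition of all tested compounds plus 3 SD, cut at about 30% in these data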;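 also: 0% = DMSO wells and 100% = unlabeled Bim BH3 control peptide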
# MCL1 BIM confirm = MCL1-BIM-BH3 interaction inhibition, confirmation; shares compounds with MCL1-BIM inh; GST-MCL1 / FITC-Bim-BH3 fluorescence polarization; inhibition, % at 10.9 µM; hit rate 61% among 1,700; AID 2168;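 active = inhibition above the average of all tested compounds plus 3 SD, cut at about 40% in these data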;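 also: 0% = DMSO wells and 100% = unlabeled Bim-BH3 control peptide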
# * hit, by the source's call; . = no result shown; + = active, no number.
SMILES,MCL1-BIM inh,Mcl1 Noxa PPI,Mcl1 Bid PPI,Bim-Mcl-1,BCLXL inh,GLD-1 TGE inh,BCLXL inh confirm,MCL1 BIM confirm
CC1CCN(S(=O)(=O)c2ccc(NC(=O)CCN3C(=O)C4CC=CCC4C3=O)cc2)CC1 (configuration not stated),-7.5,.,.,.,-9.0,-2.0,.,.
COCCN=c1scc(-c2cccs2)n1/N=C/c1ccc(O)c(O)c1O,48.6*,89.3*,-64.9,4.0,13.5,2.5,64.9*,93.5*
Cc1c(O)c2c3c(cccc3c1O)C(=O)N(c1ccccc1)C2=O,97.9*,-8.9,-5.7,-3.0,90.9*,82.0*,92.3*,105.3*
CCN(CC)c1ccc(NC(=O)c2cccnc2)c(C)c1,8.1,15.1,-6.2,-5.0,5.7,6.8,.,.
COc1ccc(OC)c(/C=C/C(=O)N(C)CC(=O)Nc2ccc(N3CCOCC3)cc2)c1,-7.7,.,.,.,-2.7,1.1,.,.
O=C(O)c1ccccc1NS(=O)(=O)c1cccc(-n2sc3ccccc3c2=O)c1,55.9*,.,.,.,23.4,9.9,35.0*,68.3*
Cn1nc(-c2ccc(Cl)cc2)nc2c(=O)n(C)c(=O)nc1-2,95.8*,4.1,0.7,-3.0,90.3*,78.4*,94.3*,120.6*
CSc1nc(N)nc(C(C)C)n1,66.4*,-1.6,6.5,.,6.9,0.0,11.6,18.7
O=C(NCc1ccco1)c1c2c(nc3ccccc13)CCC2,58.0*,102.4*,-40.7,-3.0,21.8,10.0,29.6,67.9*
N#Cc1c2ccc(OCC(=O)NCc3ccco3)cc2n2ccccc12,7.1,.,.,.,7.6,5.3,.,.
Nc1ccc2nc(CCc3ccccc3)[nH]c2c1,7.3,-13.6,45.6,-3.0,7.0,2.6,.,.
O=C(O)c1cccc(N2C(=O)c3cc([N+](=O)[O-])cc4cc([N+](=O)[O-])cc(c34)C2=O)c1,46.9*,.,.,.,14.9,1.8,21.4,45.3*
N#CC1=C(N)C(C#N)(C#N)[C@H](c2ccoc2)[C@H]2CN(Cc3ccccc3)CC=C12,125.2*,19.8,-33.8,-3.0,114.1*,74.8*,106.2*,119.8*
Cc1c(C(=O)c2ccc(F)cc2F)c2ccccn2c1CCC#N,116.7*,.,.,.,100.5*,90.1*,5.3,6.5
CCCCOc1ccc(C2OC34CCCCC3C(C#N)(C#N)C2(C#N)C(=N)O4)cc1 (configuration not stated),166.0*,12.3,-35.1,0.0,136.9*,91.5*,51.7*,68.3*
CCCCN(C)C(=O)CNC(=O)c1nn(-c2ccc(OC)cc2OC)c(=O)c2ccccc12,-5.1,.,.,.,3.3,4.4,.,.
N#CC1=C(N)C2=C(N3CCCCC3)CCCC2C1(C#N)C#N (configuration not stated),34.9,12.8,-66.6,1.0,25.4,18.1,.,.
CC(C)(C)OC(=O)NN1CC(=O)N2Cc3ccccc3C[C@@H]2C1=O,2.5,.,.,.,2.9,-7.1,.,.
O=C(C[n+]1cc(Br)cc2ccccc21)c1ccc(Br)cc1,93.8*,.,.,.,57.5*,-21.1,54.5*,73.8*
CC(=O)c1cc(C#N)c(SCc2ccccc2)nc1C,3.2,-6.3,-10.5,-8.0,-1.9,3.2,.,.
CCc1cc(=O)oc2c(CNCc3ccc(OC)cc3OC)c(O)c(Cl)cc12,4.6,.,.,.,5.9,7.2,.,.
COc1ccc(C(CC(=O)N2CCCC2)c2c(OC)cc(OC)c3c(-c4ccccc4)cc(=O)oc23)cc1 (configuration not stated),42.6*,86.5*,-111.0,.,3.8,-5.4,8.3,34.0
CN(C)C(=O)c1cc(C(=O)c2ccc(C(F)(F)F)cc2)c[nH]1,-14.5,.,.,.,-5.6,3.0,.,.
CCCCn1c(=O)[nH]c2nc3cc(N)ccc3nc2c1=O,+,-140.5,-64.1,-1.0,+,+,+,+
N#CCC(=O)Nc1ccc(C(=O)OCC(=O)N2CCCC2=O)cc1,-4.0,.,.,.,-5.0,5.1,.,.
SMILES,MCL1-BIM inh,Mcl1 Noxa PPI,Mcl1 Bid PPI,Bim-Mcl-1,BCLXL inh,GLD-1 TGE inh,BCLXL inh confirm,MCL1 BIM confirm
O=C(CSc1nc(-c2ccccc2)cc(=O)[nH]1)N1CCOCC1,48.3*,23.4,-0.5,-5.0,5.7,9.6,10.3,2.7
CCCn1c(C)nc2c(c1=O)c1nc3ccccc3nc1n2CCC1=CCCCC1,15.9,11.5,6.2,0.0,21.1,10.1,.,.
CCCCOc1[nH]c2nc(-c3ccco3)n(Cc3ccco3)c(=N)c2c1C#N,163.3*,6.5,-11.6,-2.0,139.6*,107.5*,90.2*,122.5*
OCCN1CCN(CC(O)COCc2ccc3c(c2)OCO3)CC1 (configuration not stated),-5.4,21.0,18.2,-2.0,9.1,2.1,.,.
Cc1cnc(C(=O)OCC(=O)N2CCC(C)CC2)cn1,.,.,.,.,.,0.3,.,.
C#CCOCCOCCOCCNc1nc(N2CCN(C(=O)[C@H]([C@@H](C)CC)n3cc([C@@H](N)Cc4ccc(O)cc4)nn3)CC2)nc(N2CCN(C(=O)[C@H](Cc3cc4ccccc4[nH]3)n3cc([C@@H](N)C(C)CC)nn3)CC2)n1 (some centres not stated),0.0,24.7,21.2,-3.0,-1.9,-8.0,.,.
O=C(CSc1c2c(nc3ccccc13)CCCC2)NCc1ccco1,10.8,10.9,-5.4,0.0,10.9,3.5,.,.
CC(=O)Nc1ccc(NC2=CC(=O)c3ccccc3C2=O)cc1,2.0,.,.,.,10.8,1.2,.,.
Cn1c(=O)c(NCCO)c2c3c(cccc31)C(=O)c1ccccc1-2,123.5*,-174.2,-20.6,-2.0,114.3*,80.9*,124.9*,128.5*
COC(CNC(=O)c1ccc2c3c(onc13)-c1ccccc1C2=O)OC,+,70.5*,-186.8,.,+,+,+,+
Cc1ccc(-c2ccccc2NC(=O)CS(=O)CC(=O)Nc2ccc(C)c(Cl)c2)o1 (configuration not stated),140.6*,.,.,.,119.1*,140.1*,11.0,15.3
CC(NC(=O)CN(C)Cc1ccc(Br)cc1)c1ccccc1 (configuration not stated),2.4,.,.,.,-1.7,2.8,.,.
N#CCN(CC#N)C(=O)C1c2ccccc2Oc2ccccc21,+,.,.,.,+,+,6.0,10.5
Cc1oc(-c2cccs2)nc1CN1CCN(C(C)C)C(CCO)C1 (configuration not stated),48.7*,5.4,-29.2,-2.0,4.8,-3.9,4.8,-0.7
O=[N+]([O-])c1cc(CN2CCCC2)c2cccnc2c1O,87.8*,74.7*,10.4,-3.0,16.0,-0.6,14.0,94.1*
CC1CC(C)CN(S(=O)(=O)c2cccc3cccnc23)C1 (configuration not stated),4.3,5.0,-22.9,0.0,1.7,-4.8,.,.
COc1ccc(NC(=O)/C=C/c2cccc(Br)c2)cn1,98.8*,.,.,.,90.6*,67.2*,74.2*,85.5*
CCN(C(=O)COC(=O)C1CCN(S(=O)(=O)c2c(Cl)cccc2Cl)CC1)C1CCCCC1,-4.8,.,.,.,0.5,5.7,.,.
